Our source for the plasma membrane CFTR intensity and total CFTR intensity values is PubChem BioAssay AID1224864 (Chung Lab, Department of Pediatrics, Emory University, 2016).

Each structure is given as a SMILES string. About 20 (1%) of roughly 2,000 compounds were called active. No rule for the calls is given here. The full list was thinned out, with actives kept by preference. Residues, ends and D or L forms follow the SMILES beside them. *: point of attachment. Boc = CC(C)(C)OC(=O)*; OBn = c1ccc(CO*)cc1

The target in this test is Cystic fibrosis transmembrane conductance regulator (Homo sapiens) (UniProt P13569). As to the kind of experiment: correctors of F508del-CFTR surface localization, primary screen, imaging, HeLa, high-content microscopy, immunofluorescence (AID 1224864).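 Also: HeLa cells stably expressing F508del-CFTR stained with 3G11 antibody against NBD1.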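 As to plasma membrane CFTR intensity: mean immunofluorescence in a thin cell-margin band taken as plasma membrane.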 As to conditions: PM immunofluorescence imaging, 24 h, at 10 µM, stronger effect = higher value, relative to vehicle wells set at 100; total CFTR intensity: measured here: total cellular F508del-CFTR signal.
Cystic fibrosis transmembrane conductance regulator (Homo sapiens), sequence (P13569 whole entry, looked up, stated change not applied): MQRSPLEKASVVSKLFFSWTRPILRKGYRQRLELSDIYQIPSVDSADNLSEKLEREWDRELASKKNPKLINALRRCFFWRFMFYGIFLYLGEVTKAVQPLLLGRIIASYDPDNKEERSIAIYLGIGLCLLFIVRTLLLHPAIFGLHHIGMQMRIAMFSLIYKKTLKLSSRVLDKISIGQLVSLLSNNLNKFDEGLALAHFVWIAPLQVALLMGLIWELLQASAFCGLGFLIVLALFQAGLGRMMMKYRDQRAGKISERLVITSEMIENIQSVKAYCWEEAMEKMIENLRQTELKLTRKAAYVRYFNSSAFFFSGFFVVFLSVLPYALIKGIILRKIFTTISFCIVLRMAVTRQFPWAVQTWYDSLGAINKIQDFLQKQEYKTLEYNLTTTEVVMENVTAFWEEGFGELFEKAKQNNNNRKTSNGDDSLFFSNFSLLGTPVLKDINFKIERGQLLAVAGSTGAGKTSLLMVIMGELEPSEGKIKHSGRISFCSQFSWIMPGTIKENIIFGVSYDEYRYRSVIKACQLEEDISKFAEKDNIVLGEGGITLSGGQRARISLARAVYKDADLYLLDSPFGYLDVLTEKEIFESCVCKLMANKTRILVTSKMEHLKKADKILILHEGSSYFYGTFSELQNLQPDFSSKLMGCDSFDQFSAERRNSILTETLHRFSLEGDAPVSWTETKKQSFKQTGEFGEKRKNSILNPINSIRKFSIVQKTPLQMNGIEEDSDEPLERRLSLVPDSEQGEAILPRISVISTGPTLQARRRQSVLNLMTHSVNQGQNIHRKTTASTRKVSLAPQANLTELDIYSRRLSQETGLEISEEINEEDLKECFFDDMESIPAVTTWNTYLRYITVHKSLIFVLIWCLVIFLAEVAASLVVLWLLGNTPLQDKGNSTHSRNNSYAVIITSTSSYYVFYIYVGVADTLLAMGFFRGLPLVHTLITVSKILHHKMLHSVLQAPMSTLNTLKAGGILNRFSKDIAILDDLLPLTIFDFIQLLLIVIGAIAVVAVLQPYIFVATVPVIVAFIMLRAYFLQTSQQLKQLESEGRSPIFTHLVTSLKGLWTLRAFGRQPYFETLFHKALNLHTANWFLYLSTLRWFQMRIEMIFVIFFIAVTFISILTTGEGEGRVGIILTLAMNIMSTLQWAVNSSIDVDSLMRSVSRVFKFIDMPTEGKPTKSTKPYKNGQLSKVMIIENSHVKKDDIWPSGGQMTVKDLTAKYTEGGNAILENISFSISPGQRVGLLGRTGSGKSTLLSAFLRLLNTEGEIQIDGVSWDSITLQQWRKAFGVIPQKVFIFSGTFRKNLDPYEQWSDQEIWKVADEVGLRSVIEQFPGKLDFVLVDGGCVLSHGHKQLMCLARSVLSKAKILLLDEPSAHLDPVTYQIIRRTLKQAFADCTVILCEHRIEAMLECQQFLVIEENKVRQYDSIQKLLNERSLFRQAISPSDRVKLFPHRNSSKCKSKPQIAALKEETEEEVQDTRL
`O=C(/C=C/c1ccccc1)NCC1(c2ccccc2)CCOCC1`: the plasma membrane CFTR intensity is 87% (inactive) and the total CFTR intensity was determined as 84%.

As to `COc1ccc2c(c1)c(=O)oc1cc3occ(C(C)(C)C)c3cc12`, the plasma membrane CFTR intensity was 92% (inactive) and the total CFTR intensity was determined as 88%.

Consider `CCOc1ccc(NC(=O)N[C@@H](CCSC)C(=O)OC)cc1`, for which the plasma membrane CFTR intensity is 88% (inactive) and the total CFTR intensity is 88%.

In the case of `CC(=O)N1c2ccccc2C(C)=CC1(C)C`, the plasma membrane CFTR intensity was 80% (inactive) and the total CFTR intensity was found to be 87%.

Consider `CNC[C@H](O)c1cccc(O)c1`, for which the plasma membrane CFTR intensity is 92% (inactive) and the total CFTR intensity came out at 96%.

With `CC(C)CC(NC(=O)C(NC(=O)OC(C)(C)C)C(C)C)C(=O)NC(CCC(=O)OCc1ccccc1)C(N)=O` (stereo not drawn) (Boc-Val-Leu-Glu(OBn)-NH2; configuration not given here), the plasma membrane CFTR intensity is 82% (inactive) and the total CFTR intensity amounted to 80%.

For `Cn1c2[n+](c3ccc(Cl)cc3c1=O)Cc1ccccc1-2`, the plasma membrane CFTR intensity was 78% (inactive) and the total CFTR intensity was determined as 85%.

Turning to `COc1cc(C(=O)Nc2ccc(N(C)C)cc2)c([N+](=O)[O-])cc1OC`, the plasma membrane CFTR intensity is 100% (inactive) and the total CFTR intensity is 106%.

Turning to `CCCC1O[C@@H]2C[C@H]3[C@@H]4CCC5=CC(=O)C=C[C@]5(C)[C@H]4[C@@H](O)C[C@]3(C)[C@]2(C(=O)CO)O1` (stereo partly specified), the plasma membrane CFTR intensity is 123% (active) and the total CFTR intensity turned out to be 137%.

On to `CC12CCC(C(=O)NNc3ccccc3)(C(=O)C1=O)C2(C)C` (stereo unspecified), for which the plasma membrane CFTR intensity is 92% (inactive) and the total CFTR intensity stood at 88%.

For the compound `O=C(NCC1CCCO1)c1ccc(OC2CCN(C(=O)C3CC3)CC2)cc1` (stereo unspecified), the plasma membrane CFTR intensity is 83% (inactive) and the total CFTR intensity was 76%.

As to `Cn1nc(-c2ccc(Cl)cc2)nc2c(=O)n(C)c(=O)nc1-2`, the plasma membrane CFTR intensity is 84% (inactive) and the total CFTR intensity amounted to 86%.

On to `N#C/C(=C/c1ccccc1)C(=O)NCc1ccccc1`, for which the plasma membrane CFTR intensity was 124% (active) and the total CFTR intensity is 125%.

Consider `Cc1cc(O)c(C(=O)Cc2csc(C)n2)c(O)c1`, for which the plasma membrane CFTR intensity was 110% (active) and the total CFTR intensity was determined as 127%.

Take `O=C(Nc1cccc(-c2nc3ncccc3o2)c1)c1ccccc1`: the plasma membrane CFTR intensity was 68% (inactive) and the total CFTR intensity turned out to be 72%.

With `CCOC(=O)C1C(=O)OC2(CCOC(C)(C)C2)C1C(=O)OCC` (stereo unspecified), the plasma membrane CFTR intensity was 90% (inactive) and the total CFTR intensity was 87%.

Turning to `COc1ccc2c(c1OC)C(=O)OC2C1c2c(cc3c(c2OC)OCO3)CCN1C` (stereo unspecified), the plasma membrane CFTR intensity was 138% (active) and the total CFTR intensity is 128%.

On to `CC(C)Cn1c(=S)[nH]c2cc(C(=O)O)ccc2c1=O`, for which the plasma membrane CFTR intensity was 78% (inactive) and the total CFTR intensity was found to be 81%.

`CCOC(=O)C1(CCCc2ccccc2)CCN(C2CCN(C(C)=O)CC2)CC1`: the plasma membrane CFTR intensity is 94% (inactive) and the total CFTR intensity worked out at 101%.

Regarding `CC(NC(=O)c1cccnc1)C(=O)O` (stereo unspecified), the plasma membrane CFTR intensity was 75% (inactive) and the total CFTR intensity was 73%.

Consider `CCOC(=O)C1C2C=CC3(CN(c4ccc(Cl)c(F)c4)C(=O)C13)O2` (stereo unspecified), for which the plasma membrane CFTR intensity is 84% (inactive) and the total CFTR intensity was found to be 83%.

For the compound `CCOC(=O)c1ccccc1NC(=O)c1ccc(F)cc1`, the plasma membrane CFTR intensity was 101% (inactive) and the total CFTR intensity amounted to 103%.

For the compound `COc1ccc(CC(=O)c2c(O)cc(O)cc2O)cc1OC`, the plasma membrane CFTR intensity was 83% (inactive) and the total CFTR intensity worked out at 82%.

In the case of `O=c1nc2n(c3c1oc1ccccc13)Cc1ccccc1-2`, the plasma membrane CFTR intensity was 131% (inactive) and the total CFTR intensity was 133%.

Consider `CN(C)c1cc(NC(=O)CN2CCOCC2)c2ccccc2n1`, for which the plasma membrane CFTR intensity was 91% (inactive) and the total CFTR intensity amounted to 88%.

As to `COc1ccc(OC(C)C(=O)Nc2ccc([N+](=O)[O-])cc2)cc1` (stereo unspecified), the plasma membrane CFTR intensity was 76% (inactive) and the total CFTR intensity turned out to be 72%.

Regarding `Cc1cc(C)cc(Nc2nc3c([nH]2)c(=O)n(C)c(=O)n3C)c1`, the plasma membrane CFTR intensity was 98% (inactive) and the total CFTR intensity worked out at 95%.

As for `CC1(C)O[C@@H]2C[C@H]3[C@@H]4CCC5=CC(=O)C=C[C@]5(C)[C@@]4(F)[C@@H](O)C[C@]3(C)[C@]2(C(=O)CO)O1`, the plasma membrane CFTR intensity was 109% (inactive) and the total CFTR intensity turned out to be 114%.

As to `Cc1cc(OCC(=O)C(C)(C)C)c2c(C)c(C)c(=O)oc2c1`, the plasma membrane CFTR intensity is 86% (inactive) and the total CFTR intensity is 86%.

Consider `O=C(Cc1ccccc1)NNC(=O)Cc1ccccc1`, for which the plasma membrane CFTR intensity was 74% (inactive) and the total CFTR intensity is 77%.

For `CN(CCCN1CCOCC1)Cc1cn(C)nc1-c1ccccc1F`, the plasma membrane CFTR intensity is 84% (inactive) and the total CFTR intensity amounted to 87%.

As to `CCOC(=O)C1C(=O)CC(C)(O)C(C(=O)OCC)C1/C=C/c1ccccc1` (stereo unspecified), the plasma membrane CFTR intensity was 95% (inactive) and the total CFTR intensity came to 102%.

Consider `O=C(CCCC(=O)OCC1CCCO1)OCC1CCCO1` (stereo unspecified), for which the plasma membrane CFTR intensity was 84% (inactive) and the total CFTR intensity stood at 84%.

Regarding `CC1CCCc2sc3ncn(N)c(=N)c3c21` (stereo unspecified), the plasma membrane CFTR intensity is 71% (inactive) and the total CFTR intensity was 71%.

As for `O=C(NCCO)c1ccc(Cl)c(Cl)c1`, the plasma membrane CFTR intensity is 90% (inactive) and the total CFTR intensity was 90%.

`CC(=O)Nc1cc(O)cc(O)c1`: the plasma membrane CFTR intensity is 83% (inactive) and the total CFTR intensity came to 93%.

With `Cc1cc(-c2nn(-c3ccccc3F)cc2CN2CCCC(O)C2)c(C)s1` (stereo unspecified), the plasma membrane CFTR intensity was 75% (inactive) and the total CFTR intensity was determined as 76%.

In the case of `O=C1CN(O)C=C2N=c3ccccc3=C2N1c1ccc([N+](=O)[O-])cc1`, the plasma membrane CFTR intensity is 72% (inactive) and the total CFTR intensity was 74%.

Regarding `COC(=O)c1cc(-c2ccc(C)o2)nc2ccccc12`, the plasma membrane CFTR intensity is 96% (inactive) and the total CFTR intensity was 99%.

Take `Cc1csc(N)n1`: the plasma membrane CFTR intensity was 86% (inactive) and the total CFTR intensity is 87%.

In the case of `CCc1cccc2c1NC1(CCCC1)CC2C` (stereo unspecified), the plasma membrane CFTR intensity is 74% (inactive) and the total CFTR intensity was found to be 89%.

Turning to `COc1ccc(OC)c(NC2=C(Cl)C(=O)N(Cc3ccccc3)C2=O)c1`, the plasma membrane CFTR intensity was 88% (inactive) and the total CFTR intensity came out at 100%.

In the case of `N/C(=N/OS(=O)(=O)c1ccc([N+](=O)[O-])cc1)c1ccncc1`, the plasma membrane CFTR intensity is 87% (inactive) and the total CFTR intensity turned out to be 85%.
